The whole screen tested about 320,000 compounds, of which about 2,100 (0.66%) were called active. Roughly 53% stayed inconclusive and do not appear here. This is one part of a sample in which actives are shown more often than they occur. Calls come from the whole dose curve; as a rule, active = well fitted inhibition curve with a large enough effect in the signal ratio, with a control signal flat (not every such curve was filed as active); inconclusive = small, poorly fitted or top-dose-only effect, or effect the other way, or a change in a side signal; inactive = flat fitted curve, though single readings scatter; the % refers to the signal ratio.
Potency is the fitted concentration of half-maximal effect.

A short description of the assay: qHTS Assay for Lipid Storage Modulators in Drosophila S3 Cells.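 For cell number change: cells counted by Cell Tracker Red CMTPX staining in the red channel.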 For lipid storage change, negative = inhibition: % is set by controls: 0 for no effect and ±100 for the full control effect. Particulars: BODIPY lipid droplet fluorescence, 18-24 h, cells fed with added oleic acid; cell number change: measured here: cell count max response; series mostly up to 46.1 µM; lipid storage change, negative = inhibition: at the top concentration. In short, it runs like this: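 Drosophila S3 cells got compounds at several concentrations plus oleic acid (400 uM solution). Laser-scanning cytometry with 488 nm excitation read lipid droplets at 500-530 nm and cells at 575-640 nm. Percent activity was relative to 20 uM Triacsin C.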
(qHTS replaces the single test concentration by a dilution series.)
Take `COc1cccc2c1cc1c(=O)n(CC(=O)NC3CCCCC3)nc(C)n12`: the “lipid storage change, negative = inhibition” value was 7.54% (inactive) and the cell number change was -12.9%.
`Cc1ccccc1NC(=O)COC(=O)c1ccc(S(=O)(=O)N2CCCC2)cc1`: the “lipid storage change, negative = inhibition” value was 9.1% (inactive) and the cell number change stood at 10.7%.
In the same order, the values of `C/C(=N\NC(=O)c1cccc([N+](=O)[O-])c1)c1cccc(NC(=O)C2CC2)c1` are 11.2% (inactive) and -1.94%.
Take `CC(=O)Nc1ccc(NC(=O)Cn2c(=O)n(-c3ccc(C)cc3)c(=O)c3oc4ccccc4c32)cc1`: the “lipid storage change, negative = inhibition” value is -4.89% (inactive) and the cell number change turned out to be -4.98%.
The corresponding values for `COc1ccc(C2CC(c3ccc(OC)cc3OC(C)=O)=NN2C(=O)c2ccccc2)cc1` (stereo not drawn) are -12.8% (inactive) and -16.6%.
As to `COc1cc([N+](=O)[O-])ccc1NC(=O)CC1SC(=Nc2ccc(F)cc2)N(CCC2=CCCCC2)C1=O` (stereo not drawn), the Potency was 23.1 µM (active) and the cell number change was -22.5%.
As to `COc1ccc(CNC(=O)c2ccc(Cl)c(S(=O)(=O)N3CCOCC3)c2)cc1OC`, the Potency is 1.64 µM (active) and the cell number change is -21%.
For the compound `CC(C)CN=C(NS(=O)(=O)c1ccccc1)C(Cl)(Cl)Cl`, the Potency was 18.4 µM (active).
Take `CC(C)CN1CCN(Cc2cnc(N3CCOCC3)s2)CC1CCO` (stereo not drawn): the “lipid storage change, negative = inhibition” value was 9.67% (inactive) and the cell number change is 24.7%.
The corresponding values for `CN(C)C(=O)N1CCN(C(=O)N2CCOCC2)CC1` are 0.227% (inactive) and 3.54%.
The corresponding values for `Cc1ccc(NC(=O)N2CCN(C(=O)c3ccco3)CC2)cc1Cl` are -0.198% (inactive) and -6.19%.
As to `CC(=O)C1=C(O)C(=O)N(CCc2c[nH]c3ccccc23)C1c1ccc(O)cc1` (stereo not drawn), the “lipid storage change, negative = inhibition” value was -9.82% (inactive) and the cell number change was -2.81%.
In the case of `Cc1ccc(Cl)c(OCCCCN(C)Cc2ccccc2)c1`, the “lipid storage change, negative = inhibition” value was -10.2% (inactive) and the cell number change was -11.3%.
Turning to `Cc1ccccc1CN1C[C@@H]2C[C@@H](c3cnc(N4CCOCC4)s3)N3CCC[C@@]23C1=O`, the “lipid storage change, negative = inhibition” value is -17.2% (inactive) and the cell number change is 3.26%.
Consider `CCOC(=O)[C@H]1[C@H]2COc3ccc(Cl)cc3[C@@H]2N2C(=O)c3cc(C)ccc3NC(=O)[C@@]12C`, for which the Potency is 1.64 µM (active).
`O=C(O)c1ccc(S(=O)(=O)/N=C2\C=C(Nc3ccccc3F)C(=O)c3ccccc32)cc1`: the Potency is 6.51 µM (active) and the cell number change is 2.14%.
`Cc1cc(C(=O)N2CCCC(C(=O)c3ccc4ccccc4c3)C2)n(C)n1` (stereo not drawn): the Potency is 25.9 µM (active) and the cell number change came out at -14.9%.
For `O=C(Nc1nnc(-c2cccs2)o1)C1CC1`, the “lipid storage change, negative = inhibition” value was -0.337% (inactive) and the cell number change is -5.18%.
In the case of `O=c1c2cc3c(nc2[nH]c(=S)n1-c1ccccc1)CCCC3`, the “lipid storage change, negative = inhibition” value was -3.75% (inactive) and the cell number change is 8.9%.
In the same order, the values of `O=C(OCCCN=C1NS(=O)(=O)c2ccccc21)C1CC(=O)N(c2ccc(Cl)cc2)C1` (stereo not drawn) are -7.49% (inactive) and -12.2%.
The corresponding values for `CCc1ccc(/C=N\n2cnnc2)cc1` are -2.9% (inactive) and 2.5%.
With `Cc1cccc(N2CCN(C(=O)CCCCCn3c(=S)[nH]c4ccc(N5CCOCC5)cc4c3=O)CC2)c1C`, the Potency is 20.6 µM (active) and the cell number change was 1.42%.
As to `OCC1(CCc2ccccc2)CCN(Cc2cnc(N3CCCC3)s2)CC1`, the “lipid storage change, negative = inhibition” value is -4.43% (inactive) and the cell number change is -1.4%.
The corresponding values for `CC(=O)Nc1ccc(S(=O)(=O)Nc2ncccn2)cc1` are 5.04% (inactive) and 3.3%.
In the same order, the values of `O=C(CC(c1ccccc1)c1ccccc1)NCc1cccnc1` are 0.894% (inactive) and -6.85%.
Turning to `CCCCn1c(-c2cccc3ccccc23)nc2cc3[nH]c(=O)c(C(C)C)nc3cc21`, the Potency is 20.6 µM (active) and the cell number change is -23%.
In the case of `CCc1ccccc1NC(=O)CSc1nnc(Cn2cnc3ccccc32)o1`, the “lipid storage change, negative = inhibition” value is -1.44% (inactive) and the cell number change turned out to be -13.9%.
The corresponding values for `CC(Cl)C(=O)Nc1cc(C(F)(F)F)ccc1N1CCOCC1` (stereo not drawn) are 10% (inactive) and -4.52%.
The corresponding values for `CCc1ccc(N2CC(C(=O)Nc3nccs3)CC2=O)cc1` (stereo not drawn) are 12.6% (inactive) and -0.507%.
In the same order, the values of `O=C(Nc1nc2c(F)cc(F)cc2s1)c1ccc2c(c1)OCCO2` are 12.2% (inactive) and 6.09%.
As to `Cc1cc(-c2ccco2)n(CC(=O)O)n1`, the “lipid storage change, negative = inhibition” value is 3.95% (inactive) and the cell number change is -13.3%.
The corresponding values for `CCN1CCN(C(C)C(=O)Nc2c(C)n(C)n(-c3ccccc3)c2=O)CC1` (stereo not drawn) are 12.9% (inactive) and -2.1%.
The corresponding values for `CC(=O)c1c(COC(=O)c2ccc(Cl)cc2)nc2ccccc2[n+]1[O-]` are 0.115% (inactive) and 15.2%.
The corresponding values for `CCC(C(=O)NCc1ccco1)N(C(=O)CNS(=O)(=O)c1ccc(F)cc1)c1ccccc1F` (stereo not drawn) are -15.5% (inactive) and -1.9%.
As for `COc1ccc(NC(=O)C(CC(C)C)NC(=O)C2CCCCC2)c(OC)c1` (stereo not drawn), the “lipid storage change, negative = inhibition” value was -6.75% (inactive) and the cell number change is -5.85%.
In the case of `Cc1cccc(OCc2cc(-c3ccccc3)no2)c1C`, the “lipid storage change, negative = inhibition” value is 26% (inactive) and the cell number change is 19.4%.
`CCOCCCn1c(SCC(=O)NC(C)(C)C)nc2ccccc2c1=O`: the “lipid storage change, negative = inhibition” value was 29.5% (inactive) and the cell number change amounted to -4.14%.
Turning to `N=c1oc2c3c4c(cc2cc1C(=O)Nc1ccccc1)CCCN4CCC3`, the Potency was 5.8 µM (active) and the cell number change was 5.35%.
Turning to `O=C(NCCc1cnn(-c2ccccc2)c1)c1cc(COc2c(F)cccc2F)on1`, the “lipid storage change, negative = inhibition” value is 15.2% (inactive) and the cell number change amounted to 0.269%.
As to `COc1ccc(CCN(Cc2cc3ccc(C)cc3[nH]c2=O)C(C)=O)cc1OC`, the “lipid storage change, negative = inhibition” value was 19.7% (inactive).
With `Cn1cnnc1Sc1nc2c(c(=O)n(C)c(=O)n2C)n1Cc1ccccc1Cl`, the outcome was inactive and the cell number change was 16.5%.
Take `O=C(Nc1ccc(Cl)cn1)Nc1ccc(Cl)cn1`: the outcome was inactive.
`COc1ccc(S(=O)(=O)N2CCCC(C(=O)N3CCCCCC3)C2)cc1` (stereo not drawn): the call was inactive.
In the case of `Cc1cccc(NC(=O)/C=C/c2ccc([N+](=O)[O-])s2)c1`, the Potency was 20.6 µM (active) and the cell number change is -28.2%.
With `CCc1ccccc1NC(=S)N(CCN1CCCCC1)Cc1ccco1`, the “lipid storage change, negative = inhibition” value is -1.49% (inactive) and the cell number change was found to be 5.79%.
In the same order, the values of `Cc1ccc(S(=O)(=O)CCC(=O)OCc2ccc(Cl)cc2)cc1` are 8.22% (inactive) and -1.83%.
In the same order, the values of `COc1ccccc1CNC(=O)COC(=O)c1cc(C)oc1C` are 4.54% (inactive) and 0.0455%.
The corresponding values for `C=CCn1c(SCc2ccc3c(c2)OCO3)nc2scc(-c3ccco3)c2c1=O` are 34.4% (inactive) and -2.61%.
With `COCCSc1nc(N)c(NC(=O)c2ccco2)c(=O)[nH]1`, the “lipid storage change, negative = inhibition” value was -9.67% (inactive) and the cell number change was found to be -16.8%.

The record behind these values is PubChem BioAssay AID2685 (National Center for Advancing Translational Sciences (NCATS), 2010).
